Screens as filed in PubChem BioAssay.
ARNT-TACC3 inh – disrupts binding between human ARNT and TACC3; inhibition, % at 9.99 µM; Q9Y6A5; AlphaScreen His-ARNT PAS-B/GST-TACC3 binding, luminescence; TACC3 fragment carries E629A point mutation; 390,000 compounds, 0.66% hits; AID 623870;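 active = mean inhibition of replicates at least 50% and at least half of replicates each reaching 50%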;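 note: 0% = complete ARNT plus TACC3 wells and 100% = ARNT alone without TACC3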
NSD2 inh – blocks human histone methyltransferase NSD2; O96028; NSD2 peptide methylation, AlphaScreen, 120 min; inhibition, % at 12.5 µM; 310,000 compounds, 0.54% hits; AID 743445; in the data active = inhibition above about 50%
PfHsp90 set2 – growth inhibition of yeast expressing Plasmodium Hsp90. S. cerevisiae expressing PfHsp90, BacTiter-Glo ATP, 48 h; yeast lacking PDR1 and PDR3 efflux regulators. inhibition, % at 9.4 µM. 310,000 compounds, 0.32% hits;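 active = every replicate shows inhibition above about 80%, whatever the replicate mean, limit read from the data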;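 note: 0% = DMSO neutral controls and 100% = 20 µM radicicol positive controls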
CASP6 VEID inh – caspase-6 (human) enzyme inhibition; 350,000 compounds, 0.53% hits; inhibition, % at 12.5 µM; P55212; purified caspase-6, Z-VEID-R110 cleavage fluorescence;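 active = mean inhibition across replicates at least about 35%, with every replicate also reaching that limit, limit read from the data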;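 note: 0% = median of neutral control wells and 100% = no fluorescence left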
SIRT5 inh – blocks human SIRT5 desuccinylation of peptide; Purified SirT5, succinyl-peptide AMC, trypsin-coupled fluorescence; inhibition, % at 15 µM; Q9NXA8; 330,000 compounds, 1.1% hits; in the data active = inhibition above about 15%
Target sequence (Q9NXA8 whole entry, looked up): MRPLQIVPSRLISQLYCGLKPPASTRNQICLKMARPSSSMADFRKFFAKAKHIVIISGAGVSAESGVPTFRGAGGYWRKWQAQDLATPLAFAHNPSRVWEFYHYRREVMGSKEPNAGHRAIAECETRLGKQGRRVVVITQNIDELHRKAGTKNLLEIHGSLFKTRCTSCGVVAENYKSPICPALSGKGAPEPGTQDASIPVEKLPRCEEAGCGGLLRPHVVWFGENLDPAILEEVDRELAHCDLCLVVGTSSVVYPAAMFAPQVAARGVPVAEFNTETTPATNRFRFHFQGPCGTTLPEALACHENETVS
* hit, by the source's call; · = no result given. Rows were chosen to be rich in hits. Some 2.1% of all compounds tested hit in one or more screens of this group.

SMILES	ARNT-TACC3 inh	NSD2 inh	PfHsp90 set2	CASP6 VEID inh	SIRT5 inh
Cc1cc(C)c2c(NC(N)=S)n[nH]c2n1	-4	-4	·	·	3
C[C@@H]1CN([C@H](C)CO)C(=O)Cc2cc(NS(C)(=O)=O)ccc2O[C@H]1CN(C)Cc1ccc(C(F)(F)F)cc1	4	·	·	-2	7
O=C(Cc1cccnc1)N[C@H]1CC[C@@H](CCn2cc(Cc3ccccc3)nn2)O[C@H]1CO	2	·	·	-3	2
O=C(CSc1cccc[n+]1[O-])Nc1ccc(Cl)cc1F	-2	2	-23	37*	-15
C[C@@H]1CN([C@@H](C)CO)C(=O)c2cc(NC(=O)Nc3ccccc3)ccc2O[C@H]1CN(C)C(=O)Nc1ccc(C(F)(F)F)cc1	1	·	·	1	3
COc1ccc(C(NC(=O)c2cccnc2)c2cc(Cl)c3cccnc3c2O)cc1OC (stereo unspecified)	29	0	2	·	·
Nc1c(C=C2C=CC(=O)C=C2)c(=O)nc2sc(CC(=O)N3CCOCC3)nn12	6	3	-13	7	23*
CCCCCC[N+](C)(C)CCSSCC[N+](C)(C)CCCCCC	-7	2	11	-12	-3
CC(C)NC(=O)N1CC2(C1)[C@H](c1ccccc1)[C@@H](CO)N2C(=O)c1ccccn1	·	·	·	·	-5
CC(C)(C)Cc1nnc(NC(=O)Cc2cccs2)s1	·	10	-1	9	29*
COc1ccc2c3c([nH]c2c1)[C@@H](CO)N(C(=O)c1cccc(F)c1)CC31CN(C(=O)c2cccc(F)c2)C1	·	·	·	-1	8
COc1ccc(CN(C)C[C@H]2Oc3ccc(NS(=O)(=O)c4c(C)noc4C)cc3CC(=O)N([C@H](C)CO)C[C@@H]2C)cc1	·	·	·	-1	7
C[C@@H]1CN([C@H](C)CO)C(=O)c2cc(NC(=O)c3ccccc3)ccc2O[C@@H](C)CCCCO[C@@H]1CN(C)S(=O)(=O)c1ccc(Cl)cc1	7	·	·	-2	-2
Fc1ccc(/C=C/c2nnc(-c3cccs3)o2)cc1	-3	51*	-34	-3	-4
O=C(O)C(c1ccccc1)N1C(=O)/C(=C\c2ccc(-c3ccccc3Cl)o2)SC1=S (stereo unspecified)	6	3	-17	86*	33*
Cc1ccc(S(=O)(=O)N[C@@H](CO)C(=O)N[C@@H](Cc2ccc(O)cc2)C(=O)O)cc1	-5	-1	5	2	21*
CCC(=O)c1ccc(N2CCN(C(=O)c3ccccc3)CC2)c(F)c1	-10	0	20	88*	-3
O=C(O)CSC1CC(=O)N(c2ccc(F)cc2)C1=O (stereo unspecified)	·	-1	·	-1	0
O=C(O)C[C@@H]1CC[C@@H](NC(=O)c2ccccc2F)[C@@H](CO)O1	-3	·	·	-2	2
Cc1noc(C)c1S(=O)(=O)N(C)C[C@H]1OCCCC[C@H](C)Oc2ccc(NC(=O)Nc3cccc4ccccc34)cc2C(=O)N([C@H](C)CO)C[C@@H]1C	-5	·	·	0	1
C[C@H]1CN([C@@H](C)CO)C(=O)CCCn2nncc2CO[C@@H]1CN(C)C(=O)Nc1ccccc1	-9	·	·	-5	28*
CCC(=O)N(C)C[C@H]1Oc2cc(C#CC(C)(C)O)ccc2S(=O)(=O)N([C@@H](C)CO)C[C@@H]1C	-3	·	·	-2	3
O=S(=O)(c1ccc(F)cc1)N1CCCCN2[C@H](CO)[C@H](c3ccc(-c4ccccc4F)cc3)[C@@H]2C1	9	·	·	-2	20*
COCCNC(=O)c1cnn2c(C(F)(F)F)cc(-c3ccc(C)cc3)nc12	0	-2	-18	-4	-2
COc1ccc(NC(=O)Nc2ccc3c(c2)C(=O)N([C@@H](C)CO)C[C@H](C)[C@H](CN(C)Cc2ccc(Cl)c(Cl)c2)O3)cc1	16	·	·	0	19*
SMILES	ARNT-TACC3 inh	NSD2 inh	PfHsp90 set2	CASP6 VEID inh	SIRT5 inh
C/C=C/c1ccc([C@@H]2[C@@H](CO)N3C(=O)CN(C(=O)c4cccc(F)c4)C[C@@H]23)cc1	·	·	·	5	-1
O=C(C[C@H]1CC[C@@H](NC(=O)C2CCC2)[C@H](CO)O1)NC1CCC1	-9	·	·	4	-4
COc1ccccc1CN(C)C[C@H]1OCc2ccccc2-c2c(n(C)c3ccccc23)C(=O)N([C@@H](C)CO)C[C@H]1C	·	·	·	1	15*
CC1COCC(C)N1C1=C(Cl)C(=O)c2ccccc2C1=O (stereo unspecified)	30*	107*	-22	33	0
COc1ccc(NC(=O)N(C)C[C@@H]2Oc3cc(C#CCN(C)C)ccc3S(=O)(=O)N([C@@H](C)CO)C[C@H]2C)cc1	-7	·	·	0	-2
Cc1noc(C)c1NC(=O)Nc1ccc2c(c1)C(=O)N([C@@H](C)CO)C[C@H](C)[C@@H](CN(C)Cc1ccc(Cl)c(Cl)c1)OCCCC[C@H](C)O2	32	·	·	-3	15*
COc1cccc(CN2[C@@H](CO)[C@H](c3ccccc3)C23CN(C(=O)C2CCCC2)C3)c1	·	·	·	2	26*
O=S(=O)(c1ccc(F)cc1)N1CCCCN2[C@@H](CO)[C@H](c3ccc(-c4ccccc4F)cc3)[C@@H]2C1	2	·	·	0	22*
COc1ccc(S(=O)(=O)NC2CC3CCC2C3)cc1Cl (stereo unspecified)	-7	-8	141*	2	-2
